These results are taken from PubChem BioAssay (EPA / NIEHS).

The nature of assay [1]: ATG_M_61_CIS: Attagene CIS-FACTORIAL HepG2 Assay for M61 Transcription Factor (Internal Marker) (AID 2282937). The note with it: HepG2 Attagene CIS-FACTORIAL M61 internal marker reporter; actives raise or lower the signal. Put shortly: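 Readout is reporter mRNA by RT-PCR, fluorescent primer extension and capillary electrophoresis, with gain or loss fitted relative to DMSO. Transfected HepG2 cells carrying endogenous-TF-driven cis reporters were exposed to chemicals for 24 hours.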

Assay [2] in a line: ATG_EGR_CIS: Attagene CIS-FACTORIAL HepG2 Assay for human Early Growth Response 1 (EGR1) (AID 2282938). The note with it: HepG2 Attagene CIS-FACTORIAL EGR reporter mRNA; actives raise or lower the signal. Put shortly:
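After 24 h compound exposure, RNA from reporter-transfected HepG2 cells was reverse-transcribed, PCR-amplified, fluorescently labelled and resolved by capillary electrophoresis. EGR1 reporter transcript changes, up or down, were fitted against DMSO, reflecting endogenous transcription-factor activity.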

Assay [3] can be described thus: ATG_M_19_CIS: Attagene CIS-FACTORIAL HepG2 Assay for M19 Transcription Factor (Internal Marker) (AID 2282939). As to conditions: HepG2 Attagene CIS-FACTORIAL M19 internal marker reporter; actives raise or lower the signal. Put shortly: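 Chemical-treated HepG2 (24 h) with MRTU constructs; reporter transcripts detected by fluorescent RT-PCR fragment analysis on capillary electrophoresis. Internal background marker, DMSO as baseline.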

The nature of assay [4]: ATG_ERE_CIS: Attagene CIS-FACTORIAL HepG2 Assay for Estrogen Response Element (ERE) (AID 2282940). The note with it: HepG2 ERE cis-reporter, Attagene RNA transcript; actives raise or lower the signal. In short, it runs like this:
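Human liver cells (HepG2) bearing transiently transfected, promoter-regulated reporter units were exposed 24 h. Reporter mRNA induction was detected by capillary electrophoresis of labelled RT-PCR products and fitted bidirectionally to DMSO.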

The nature of assay [5]: ATG_Ets_CIS: Attagene CIS-FACTORIAL HepG2 Assay for human Erythroblast Transformation Specific (ETS) (AID 2282941). As to conditions: HepG2 ETS cis-reporter transcription, actives raise or lower the signal. In short, it runs like this:
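Endogenous transcription factor activity read as reporter mRNA via RT-PCR and capillary electrophoresis, with gain or loss fitted bidirectionally against DMSO. Human HepG2 liver cells, transiently transfected CIS reporter constructs, 24 h exposure.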

For assay [6], the target named is Hepatocyte nuclear factor 3-beta (Homo sapiens) (UniProt Q9Y261). Kind of assay: ATG_FoxA2_CIS: Attagene CIS-FACTORIAL HepG2 Assay for human Forkhead box A2 (FOXA2) (AID 2282942). As to conditions: HepG2 cis-reporter transcription factor activity, 24 h; actives raise or lower the signal. In short, it runs like this: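 Endogenous transcription factor activity is captured via cis-element-driven reporter transcripts in transfected HepG2. Total RNA taken at 24 h post-dosing; labelled RT-PCR products resolved by capillary electrophoresis. Gain or loss fitted versus DMSO.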
Hepatocyte nuclear factor 3-beta (Homo sapiens), sequence (Q9Y261 whole entry, looked up): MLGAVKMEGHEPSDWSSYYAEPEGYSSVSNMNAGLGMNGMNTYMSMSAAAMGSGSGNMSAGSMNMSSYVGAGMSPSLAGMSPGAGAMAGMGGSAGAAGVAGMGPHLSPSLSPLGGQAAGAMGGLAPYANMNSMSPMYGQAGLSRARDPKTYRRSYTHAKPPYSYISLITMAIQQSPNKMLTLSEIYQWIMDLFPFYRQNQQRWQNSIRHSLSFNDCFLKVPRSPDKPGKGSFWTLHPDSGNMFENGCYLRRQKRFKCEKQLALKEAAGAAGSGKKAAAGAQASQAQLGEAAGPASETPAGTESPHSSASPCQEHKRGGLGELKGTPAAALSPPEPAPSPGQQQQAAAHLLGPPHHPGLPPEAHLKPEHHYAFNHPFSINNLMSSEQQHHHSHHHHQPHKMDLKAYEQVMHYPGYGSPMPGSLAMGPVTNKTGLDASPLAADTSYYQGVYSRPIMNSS

A short description of assay [7]: ATG_FoxO_CIS: Attagene CIS-FACTORIAL HepG2 Assay for human Forkhead box O (FoxO) (AID 2282943). As to conditions: HepG2 Attagene cis-reporter, FoxO element, mRNA; actives raise or lower the signal. Put shortly:
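HepG2 cells transiently transfected with cis-element-driven reporter units report endogenous FoxO activity. After 24 h chemical exposure, reporter mRNA quantified by RT-PCR, fluorescent labeling, HpaI digestion and capillary electrophoresis; bidirectional fit versus DMSO.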

A short description of assay [8]: ATG_GLI_CIS: Attagene CIS-FACTORIAL HepG2 Assay for human Zinc Finger Protein GLI1 (AID 2282945). The note with it: HepG2, Attagene cis-factorial reporter mRNA, GLI element; actives raise or lower the signal. Put shortly: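 Transiently transfected HepG2 cells report endogenous transcription factor activity via cis-element-driven reporter units. After 24 h compound exposure, reporter mRNA was measured by RT-PCR with capillary electrophoresis; bidirectional fitting against DMSO baseline.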

For assay [9], the target named is Bile acid receptor (Homo sapiens) (UniProt Q96RI1). The assay can be described thus: ATG_IR1_CIS: Attagene CIS-FACTORIAL HepG2 Assay for human Nuclear Receptor Subfamily 1 Group H Member 4 (NR1H4), IR1 submotif (AID 2282946). As to conditions: IR1 reporter transcription, actives raise or lower the signal. In short, it runs like this:
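Fluorescence of capillary-separated, HpaI-digested RT-PCR reporter products gave IR1-element mRNA induction in HepG2 cells 24 h after dosing. Endogenous transcription factors drove the cis-regulated reporters; activity was fitted bidirectionally against DMSO.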

A short description of assay [10]: ATG_GRE_CIS: Attagene CIS-FACTORIAL HepG2 Assay for human Glucocorticoid Response Elements (GRE) (AID 2282947). The note with it: HepG2 GRE cis-reporter, Attagene multiplex mRNA; actives raise or lower the signal. In short, it runs like this:
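Read-out: fluorescent reporter-transcript fragments separated by capillary electrophoresis after RT-PCR. Transiently transfected HepG2 cells carrying cis-element-driven reporter units were dosed for 24 h; gain or loss of signal fitted against DMSO control.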

The nature of assay [11]: ATG_ISRE_CIS: Attagene CIS-FACTORIAL HepG2 Assay for human Interferon Regulatory Factor 1 (IRF1) binding to an Interferon-Stimulated Response Element (ISRE) (AID 2282948). As to conditions: HepG2 ISRE cis-reporter (Attagene), mRNA transcription readout; actives raise or lower the signal. In short, it runs like this:
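Endogenous transcription factor activity read as reporter transcript abundance via RT-PCR and capillary electrophoresis. HepG2 cells transiently transfected, 24 h chemical exposure. Gain or loss fitted against DMSO baseline.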

Assay [12] is described as follows: ATG_M_32_CIS: Attagene CIS-FACTORIAL HepG2 Assay for M32 Transcription Factor (Internal Marker) (AID 2282949).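 Further: background control marker of the multiplexed CIS panel rather than a real target.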 The note with it: HepG2 Attagene cis-factorial M32 reporter, mRNA; actives raise or lower the signal. Put shortly: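 Using DMSO as baseline, bidirectional curve fits were applied to reporter mRNA signals. These came from transiently transfected HepG2 cells exposed for 24 h, with RNA analysed by RT-PCR, FAM primer extension, HpaI digestion and CE.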

Assay [13] in a line: ATG_M_06_CIS: Attagene CIS-FACTORIAL HepG2 Assay for M06 Transcription Factor (Internal Marker) (AID 2282950). As to conditions: HepG2 Attagene CIS-FACTORIAL M06 internal marker reporter; actives raise or lower the signal. Put shortly: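 Cells (HepG2, transiently carrying cis-driven reporter units) receive chemical for 24 h before RNA isolation. Reporter cDNA is PCR-amplified, FAM-labelled by primer extension, HpaI-digested and sized on a capillary analyser.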

The target in assay [14] is Hypoxia-inducible factor 1-alpha (Homo sapiens) (UniProt Q16665). The assay can be described thus: ATG_HIF1a_CIS: Attagene CIS-FACTORIAL HepG2 Assay for human Hypoxia Inducible Factor 1 (HIF1A) (AID 2282951). The note with it: HepG2 Attagene cis-factorial HIF1a reporter transcription; actives raise or lower the signal. In short, it runs like this:
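Activity is fitted in both directions relative to DMSO. Reporter transcripts are read by RT-PCR, fluorescent primer extension and capillary electrophoresis after 24 h chemical treatment. The cells are HepG2 carrying transiently transfected cis-element-driven reporter units responding to endogenous factors.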

Assay [15] concerns the target Hepatocyte nuclear factor 6 (Homo sapiens) (UniProt Q9UBC0). The assay can be described thus: ATG_HNF6_CIS: Attagene CIS-FACTORIAL HepG2 Assay for human Hepatocyte Nuclear Factor 6 (HNF6) (AID 2282952). The note with it: HepG2 Attagene cis-factorial HNF6 reporter transcription; actives raise or lower the signal. Put shortly:
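First, HepG2 cells were transfected with the multiplexed cis reporter library and dosed with chemical for 24 h. Next, RNA was reverse-transcribed, PCR-amplified and fluorescently labelled. Finally, HpaI-digested fragments were read by capillary electrophoresis.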

Assay [16] addresses Heat shock factor protein 1 (Homo sapiens) (UniProt Q00613). Kind of assay: ATG_HSE_CIS: Attagene CIS-FACTORIAL HepG2 Assay for human Heat Shock Transcription Factor 1 (HSE) (AID 2282953). As to conditions: HepG2 HSE cis-reporter, Attagene RNA transcription; actives raise or lower the signal. Put shortly: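 Liver-derived HepG2 cells carry transiently introduced multiple reporter units governed by cis promoters. Reporter RNA measured 24 h post-dose through reverse transcription, PCR amplification, fluorescent labelling and capillary electrophoresis, normalised to DMSO.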

The nature of assay [17]: ATG_MRE_CIS: Attagene CIS-FACTORIAL HepG2 Assay for human Metal Responsive Element (MRE) (AID 2282954). The note with it: HepG2 MRE cis-reporter transcription, Attagene multiplex; actives raise or lower the signal. Put shortly:
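RT-PCR/capillary electrophoresis readout of reporter mRNA, 24 h post-dosing, in HepG2 cells transfected with multiplexed cis-regulated reporter constructs. Gain or loss of signal fitted bidirectionally against DMSO baseline.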

Assay [18] in a line: ATG_PBREM_CIS: Attagene CIS-FACTORIAL HepG2 Assay for human Phenobarbital-responsive Enhancer Module (PBREM) (AID 2282955). As to conditions: HepG2 PBREM cis-reporter, Attagene multiplexed transcription; actives raise or lower the signal. Put shortly: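 Endogenous transcription factor activity was read from reporter transcripts in transiently transfected human HepG2 liver cells after 24 h dosing. RT-PCR products were fluorescently labelled, HpaI-cut and sized by capillary electrophoresis; activity fitted bidirectionally against DMSO baseline.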

The target in assay [19] is Paired box protein Pax-6 (Homo sapiens) (UniProt P26367). The assay can be described thus: ATG_Pax6_CIS: Attagene CIS-FACTORIAL HepG2 Assay for human Paired Box 6 (PAX6) (AID 2282956). As to conditions: HepG2 CIS-FACTORIAL PAX6 reporter transcription, RNA readout; actives raise or lower the signal. Put shortly: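 Read-out is reporter transcript level, measured by RT-PCR with fluorescent primer extension and capillary electrophoresis after 24 h dosing of transfected HepG2 cells. Activity in either direction fitted relative to DMSO control.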
Paired box protein Pax-6 (Homo sapiens), sequence (P26367 whole entry, looked up): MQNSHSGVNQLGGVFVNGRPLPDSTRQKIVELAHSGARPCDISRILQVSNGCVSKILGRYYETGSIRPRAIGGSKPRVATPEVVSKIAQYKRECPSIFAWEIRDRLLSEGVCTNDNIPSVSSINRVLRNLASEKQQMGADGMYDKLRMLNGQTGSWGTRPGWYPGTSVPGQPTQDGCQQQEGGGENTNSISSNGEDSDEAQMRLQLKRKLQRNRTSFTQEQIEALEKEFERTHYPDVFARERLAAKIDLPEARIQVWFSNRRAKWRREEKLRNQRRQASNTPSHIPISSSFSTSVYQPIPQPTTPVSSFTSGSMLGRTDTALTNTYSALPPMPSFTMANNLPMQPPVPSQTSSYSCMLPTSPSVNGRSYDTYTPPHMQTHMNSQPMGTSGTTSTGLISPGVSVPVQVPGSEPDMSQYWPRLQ

Assay [20] in a line: ATG_GATA_CIS: Attagene CIS-FACTORIAL HepG2 Assay for human GATA Binding Protein (AID 2282944). As to conditions: HepG2 GATA cis-element reporter, Attagene multiplex mRNA; actives raise or lower the signal. In short, it runs like this: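 Transfected cis-reporter HepG2 cells were treated with chemicals for 24 hours. Total RNA was then converted to cDNA, amplified with reporter-specific primers and analysed by fluorescent capillary electrophoresis, using DMSO-treated wells as baseline.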

Calls of active or inactive are those of the source. How the source made its calls: active means hit-call score of the fitted dose curve at least 0.9, where 1 is the maximum; inactive means score below 0.9.

Heat shock factor protein 1 (Homo sapiens), sequence (Q00613 whole entry, looked up): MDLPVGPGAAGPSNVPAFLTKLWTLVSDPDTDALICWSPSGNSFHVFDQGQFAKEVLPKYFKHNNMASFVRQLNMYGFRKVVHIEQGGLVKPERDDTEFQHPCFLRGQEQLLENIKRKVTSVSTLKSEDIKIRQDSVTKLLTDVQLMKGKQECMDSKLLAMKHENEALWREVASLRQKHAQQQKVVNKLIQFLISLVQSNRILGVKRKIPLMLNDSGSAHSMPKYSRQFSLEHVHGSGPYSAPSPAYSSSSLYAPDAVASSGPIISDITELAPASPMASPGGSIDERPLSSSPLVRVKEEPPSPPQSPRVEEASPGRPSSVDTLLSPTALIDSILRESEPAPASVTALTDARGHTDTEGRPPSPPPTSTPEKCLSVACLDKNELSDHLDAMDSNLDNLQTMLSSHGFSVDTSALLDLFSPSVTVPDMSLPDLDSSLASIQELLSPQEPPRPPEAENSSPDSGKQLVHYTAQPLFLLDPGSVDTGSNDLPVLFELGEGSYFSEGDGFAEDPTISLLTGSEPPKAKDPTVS
Hepatocyte nuclear factor 6 (Homo sapiens), sequence (Q9UBC0 whole entry, looked up, the tested form may be a part): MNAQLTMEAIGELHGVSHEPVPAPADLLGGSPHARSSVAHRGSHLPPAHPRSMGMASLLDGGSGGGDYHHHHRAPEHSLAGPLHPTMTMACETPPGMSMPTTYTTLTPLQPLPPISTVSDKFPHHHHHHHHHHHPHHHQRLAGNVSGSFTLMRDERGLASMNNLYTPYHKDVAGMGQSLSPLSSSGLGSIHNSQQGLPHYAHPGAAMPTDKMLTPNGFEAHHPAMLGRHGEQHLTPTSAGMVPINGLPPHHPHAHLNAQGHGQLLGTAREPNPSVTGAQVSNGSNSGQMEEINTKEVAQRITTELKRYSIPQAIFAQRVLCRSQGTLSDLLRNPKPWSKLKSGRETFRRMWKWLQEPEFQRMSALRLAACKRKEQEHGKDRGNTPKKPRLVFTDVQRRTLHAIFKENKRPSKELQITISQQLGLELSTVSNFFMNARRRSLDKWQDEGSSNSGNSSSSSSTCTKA
Hypoxia-inducible factor 1-alpha (Homo sapiens), sequence (Q16665 whole entry, looked up): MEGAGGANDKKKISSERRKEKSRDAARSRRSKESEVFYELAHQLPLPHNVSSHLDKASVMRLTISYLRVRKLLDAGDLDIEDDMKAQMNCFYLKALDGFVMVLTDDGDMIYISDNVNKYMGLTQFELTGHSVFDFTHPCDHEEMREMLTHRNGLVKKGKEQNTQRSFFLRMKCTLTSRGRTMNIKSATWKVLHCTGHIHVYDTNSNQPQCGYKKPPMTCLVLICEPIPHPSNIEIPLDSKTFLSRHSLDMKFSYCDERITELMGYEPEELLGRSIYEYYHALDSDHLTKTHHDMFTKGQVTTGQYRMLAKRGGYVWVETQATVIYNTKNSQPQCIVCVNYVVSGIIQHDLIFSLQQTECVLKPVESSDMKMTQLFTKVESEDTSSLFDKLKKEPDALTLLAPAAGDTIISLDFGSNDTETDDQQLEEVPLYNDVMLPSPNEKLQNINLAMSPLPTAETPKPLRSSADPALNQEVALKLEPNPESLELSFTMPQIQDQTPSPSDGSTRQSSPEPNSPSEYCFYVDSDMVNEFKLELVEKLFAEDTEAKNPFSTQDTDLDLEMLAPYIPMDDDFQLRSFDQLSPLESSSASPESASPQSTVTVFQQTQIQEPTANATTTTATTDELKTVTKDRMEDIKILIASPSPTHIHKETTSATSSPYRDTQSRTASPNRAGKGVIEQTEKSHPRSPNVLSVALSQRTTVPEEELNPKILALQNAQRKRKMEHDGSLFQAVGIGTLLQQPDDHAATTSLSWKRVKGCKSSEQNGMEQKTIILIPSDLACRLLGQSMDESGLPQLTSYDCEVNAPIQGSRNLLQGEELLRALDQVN
Bile acid receptor (Homo sapiens), sequence (Q96RI1 whole entry, looked up): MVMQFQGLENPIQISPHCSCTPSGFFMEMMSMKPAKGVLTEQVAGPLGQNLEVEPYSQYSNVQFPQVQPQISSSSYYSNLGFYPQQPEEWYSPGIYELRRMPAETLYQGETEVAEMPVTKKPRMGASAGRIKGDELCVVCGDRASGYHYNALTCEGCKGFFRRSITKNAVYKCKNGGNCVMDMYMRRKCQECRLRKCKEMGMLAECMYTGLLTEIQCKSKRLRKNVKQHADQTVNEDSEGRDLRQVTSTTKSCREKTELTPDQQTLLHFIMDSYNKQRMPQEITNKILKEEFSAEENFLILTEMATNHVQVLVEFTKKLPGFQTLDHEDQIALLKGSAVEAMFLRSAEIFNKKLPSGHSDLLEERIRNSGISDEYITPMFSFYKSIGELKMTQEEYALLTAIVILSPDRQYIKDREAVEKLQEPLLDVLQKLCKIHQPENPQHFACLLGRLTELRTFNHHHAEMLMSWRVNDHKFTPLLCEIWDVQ

Consider `O=S(=O)(F)C(F)(F)C(F)(F)C(F)(F)C(F)(F)F`, for which the compound was called inactive in [1], in assay [2], in assay [3], in assay [4], in assay [5] and in assay [6]. For the same compound, the call in assay [7], in assay [8], in [9], in [10], in [11] and in assay [12] was inactive. Further, the result in [13], in assay [14], in assay [15], in assay [16], in assay [17] and in [18] was inactive. Also, the compound was called inactive in assay [19].
In the case of `CC(C)(C#N)N=NC(C)(C)C#N`, the call in [1], in assay [2], in assay [3], in [4], in [5] and in assay [6] was inactive. Further, the compound was classed as inactive in assay [7], in assay [20], in [8], in assay [10], in [11] and in assay [12]. Moreover, the compound was called inactive in assay [13], in assay [14], in [15], in [16], in assay [17] and in assay [18]. Further, the call in [19] was inactive.
Turning to `Cc1cc(C(C)(C)c2ccc(O)c(C)c2)ccc1O`, the compound was called inactive in assay [1], in assay [3], in assay [6], in assay [9], in [12] and in assay [13]. Further, the half-maximal activity concentration (AC50) – broadly, the concentration giving half of the maximal activity seen – in assay [2] is 32.4 µM (active); in assay [4] it was 0.265 µM (active); in assay [5], 20.2 µM (active); in [20], 91.3 µM (active); in assay [8] it was 74.7 µM (active); in assay [10], 79.5 µM (active). For the same compound, the AC50 is 50 µM (active) in assay [11]; 30.3 µM (active) in assay [14]; 93.9 µM (active) in assay [15]; 50.6 µM (active) in assay [17]; 18.1 µM (active) in assay [18]; 50 µM (active) in [19].
On to `Oc1c(Br)cc(Br)cc1Br`, for which the result in [1], in assay [3], in [5], in assay [6], in assay [7] and in assay [20] was inactive. Moreover, the result in assay [8], in assay [11], in assay [12], in assay [14], in assay [15] and in assay [16] was inactive. In assay [19], the call was inactive. For the same compound, the AC50 in [2] was 31.9 µM (active); in assay [4], 24.9 µM (active); in assay [17] it was 78.7 µM (active); in assay [18] it was 20.9 µM (active).
